In PubChem BioAssay:
Active and inactive are the calls of the source.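 How the source made its calls, unless noted: active means compounds whose cell count with miR-34 switched on is under 0.7 times the count with it off; inactive means the rest.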

Columns and labels:
[1] = viability loss with induced miR-34 in A549 – imaging, A549 dox-inducible miR-34, nuclei and caspase counts, primary screen (AID 1347080); conditions: A549 miR-34 inducible, Hoechst nuclei count, 48 h
[2] = MELAS cybrid and Rieske KO viability enhancers – cell-based, MELAS cybrids, Rieske KO mouse fibroblasts, CellTiter-Glo, primary screen (AID 1508586;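 active means mean z-score across replicates of 1.96 or higher in either the MELAS or the Rieske mutant cell line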;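 further: z relative to plate mean and SD of compound and empty wells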); conditions: low glucose
[3] = stronger effect = lower value, cell number ratio, induced over uninduced
[4] = measured here: relative caspase fold change +Dox/-Dox
[5] = measured here: total cells with miR-34 induction, stronger effect = lower value
[6] = measured here: total cells without miR-34 induction
[7] = MELAS cybrid survival, CellTiter-Glo 48 h, stronger effect = higher value
[8] = Rieske KO mouse fibroblast survival, CellTiter-Glo 72 h
Further: test concentration not given here.

Row | SMILES | fold change [1, 3] | fold change [1, 4] | cell count [1, 5] | cell count [1, 6] | z-score [2, 7] | z-score [2, 8]
1 | COC(=O)C=CC(=O)OC | 0.917 (inactive) | 0.928 | 10100 | 11000 | -0.336 (inactive) | 0.844
2 | Cc1ccc(S(=O)(=O)c2ccc([N+](=O)[O-])o2)cc1 | 1.58 (inactive) | 0.353 | 1860 | 1180 | -1.09 (inactive) | -6.94
3 | CNc1nc(Nc2cnn(C3CCN(C4COC4)CC3F)c2Cl)ncc1C(F)(F)F (stereo not given) | 0.967 (inactive) | 0.45 | 8480 | 8760 | -0.354 (inactive) | 0.843
4 | Cc1cc2c(C(=O)NCC(C)c3ccccc3)c(O)c(O)cc2c(O)c1-c1c(C)cc2c(C(=O)NCC(C)c3ccccc3)c(O)c(O)cc2c1O (stereo not given) | 1.07 (inactive) | 0.503 | 2050 | 1910 | -0.836 (inactive) | -6.52
5 | CC(=O)OCC(=O)[C@]12N=C(C)O[C@@H]1C[C@H]1[C@@H]3CCC4=CC(=O)C=C[C@]4(C)[C@@H]3C(O)C[C@@]12C (stereo not given in full) | 0.954 (inactive) | 1.27 | 5010 | 5250 | -0.0832 (inactive) | -0.272
6 | CC1(C)S[C@@H]2C(NC(=O)C(C(=O)O)c3ccccc3)C(=O)N2C1C(=O)O (stereo not given in full) | 0.89 (inactive) | 0.816 | 8430 | 9470 | -0.386 (inactive) | -0.157
7 | CC(C)(O)CCC(O)[C@](C)(O)C1CC[C@@]2(O)C3=CC(=O)[C@@H]4CC(O)C(O)C[C@]4(C)[C@@H]3CC[C@]12C (stereo not given in full) | 0.992 (inactive) | 0.932 | 10200 | 10300 | -0.354 (inactive) | 0.685
8 | CCCCCOC(=O)Nc1nc(=O)n(C2OC(C)C(O)C2O)cc1F (stereo not given) | 0.881 (inactive) | 1.03 | 6790 | 7710 | -0.294 (inactive) | 0.792
9 | Cn1cc(-c2[nH]c3cc(NC(=O)C(N)C4CCCCC4)cc4c3c2C=NNC4=O)cn1 (stereo not given) | 0.983 (inactive) | 1.09 | 2060 | 2100 | 0.356 (inactive) | -0.0626
10 | CC(=O)NC1C(N=C(N)N)C=C(C(=O)O)O[C@H]1C(O)C(O)CO (stereo not given in full) | 0.903 (inactive) | 0.622 | 9700 | 10700 | -0.333 (inactive) | 0.922
11 | CCOC(=O)C(CCc1ccccc1)NC(C)C(=O)N1C(=O)N(C)CC1C(=O)O (stereo not given) | 0.891 (inactive) | 1.39 | 7920 | 8880 | 0.163 (inactive) | -0.0366
12 | O=C(Nc1ncc(SCCN2CCCC2)s1)[C@]1(c2ccc(S(=O)(=O)C3CC3)cc2)CC1C1CCCCC1 (stereo not given in full) | 0.954 (inactive) | 1.22 | 5020 | 5260 | -0.306 (inactive) | -0.0398
13 | CC(=O)O[C@@]1(C(C)=O)CC[C@H]2[C@@H]3CCC4=CC(=O)CCC4=C3C(c3ccc(N(C)C)cc3)C[C@@]21C (stereo not given in full) | 1.04 (inactive) | 0.797 | 6660 | 6380 | -0.373 (inactive) | -0.0703
14 | N#CC(=Cc1ccc(O)c(O)c1)C(=O)NCc1ccccc1 | 0.901 (inactive) | 1.14 | 6440 | 7150 | -0.517 (inactive) | 0.15
15 | CC(CCC(=O)O)[C@@H]1CC[C@H]2[C@@H]3C(O)C[C@@H]4CC(O)CC[C@]4(C)[C@@H]3CC[C@]12C (stereo not given in full) | 0.828 (inactive) | 0.703 | 7430 | 8980 | -0.242 (inactive) | 0.0686
16 | COc1ccc(S(=O)(=O)N(C(C)=O)c2ccccc2C=Cc2cc[n+]([O-])cc2)cc1 | 1.18 (inactive) | 0.723 | 1240 | 1050 | 0.938 (inactive) | -0.247
17 | O=C(C=Cn1cnc(-c2cc(C(F)(F)F)cc(C(F)(F)F)c2)n1)N1CC(F)(F)C1 | 0.887 (inactive) | 0.422 | 1980 | 2230 | -0.618 (inactive) | -7.49
18 | CN(C)c1cc(NC(=O)CNC(C)(C)C)c(O)c2c1C[C@H]1C[C@H]3C(N(C)C)C(=O)C(C(N)=O)=C(O)[C@@]3(O)C(=O)C1=C2O (stereo not given in full) | 0.917 (inactive) | 1.11 | 8200 | 8950 | -0.43 (inactive) | 0.225
19 | CCC1OC(=O)CC(O)C(C)C(O[C@H]2OC(C)C(O[C@H]3C[C@@](C)(O)C(O)C(C)O3)C(N(C)C)C2O)C(CC=O)CC(C)C(=O)C=CC(C)=CC1COC1OC(C)C(O)C(OC)C1OC (stereo not given in full) | 0.9 (inactive) | 0.768 | 8760 | 9740 | -0.254 (inactive) | -0.134
20 | CC1C[C@H]2[C@@H]3CCC4=CC(=O)C=C[C@]4(C)[C@@H]3C(=O)C[C@]2(C)[C@]1(O)C(=O)CO (stereo not given in full) | 1.57 (inactive) | 0.521 | 7500 | 4760 | -0.4 (inactive) | 0.152
21 | CC(=O)O[C@]12COC1CC(O)[C@]1(C)C(=O)C(O)C3=C(C)C(OC(=O)C(O)C(NC(=O)OC(C)(C)C)c4ccccc4)C[C@](O)(C(OC(=O)c4ccccc4)C21)C3(C)C (stereo not given in full) | 1.04 (inactive) | 0.7 | 2320 | 2220 | 6.54 (active) | -0.0789
22 | O=C1C(Cl)=C(N2CCOCC2)C(=O)N1c1ccc(Cl)c(Cl)c1 | 0.939 (inactive) | 0.753 | 7840 | 8360 | -0.367 (inactive) | -0.893
23 | COc1cc2ncnc(Nc3ccc(F)c(Cl)c3)c2cc1NC(=O)C=CCN1CCCCC1 | 1.12 (inactive) | 0.707 | 3310 | 2960 | -0.496 (inactive) | -1.94
24 | CN1CC[C@H](c2c(O)cc(O)c3c(=O)cc(-c4ccccc4Cl)oc23)C(O)C1 (stereo not given in full) | 0.938 (inactive) | 1.82 | 1600 | 1700 | 3.42 (active) | -0.841
25 | CCOc1ccc2ccccc2c1C(=O)NC1C(=O)N2C(C(=O)O)C(C)(C)S[C@H]12 (stereo not given in full) | 1.19 (inactive) | 0.989 | 8800 | 7400 | -0.279 (inactive) | -0.179
